Results taken from PubChem BioAssay AID1159580 (chemical genetic matrix, 2015).
Values joined by “and” are separate entries in the source; they are usually repeats but may differ in a detail not shown here. Equal values may be shown once. Screen size: about 5,500 compounds; about 2,000 (36%) were called active. Not shown: some 18% with an inconclusive outcome. Cut-off read from the data, not from the text of the source: active = normalized growth mostly below about 0.91 (no sharp cut-off); inconclusive = no clear call, values can overlap the other calls; inactive = mostly above about 0.92. Some of the results follow.

Experiment: chemical genetic growth profiling, strain panel (AID 1159580);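 note: tested at 20 µM; growth read once vehicle control cultures reached saturation at 30 °C; 1 = growth at the plate median or of vehicle wells; lower values mean less growth of the strain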
Conditions: S. cerevisiae deletion strains, growth OD

Measured: normalized growth

COC(=O)C(O)c1ccccc1 (stereo unspecified)
inactive: locus YAL021C, strain ccr4, hits give low values 1.02 | locus YAL026C, strain drs2, hits give low values 1.01 | locus YAL030W, strain snc1, hits give low values 0.984 | locus YBL061C, strain skt5, hits give low values 0.996 | locus YBR009C, strain hhf1, hits give low values 1.01 | locus YBR021W, strain FUR4, hits give low values 1.06 | locus YBR023C, strain chs3, hits give low values 1.01 | locus YBR171W, strain sec66, hits give low values 0.99 | locus YBR229C, strain ROT2, hits give low values 0.999 | locus YBR231C, strain swc5, hits give low values 0.961 | locus YBR279W, strain paf1, hits give low values 0.999 | locus YCL011C, strain gbp2, hits give low values 1.02 | locus YCL016C, strain dcc1, hits give low values 1.02 | locus YCL029C, strain bik1, hits give low values 0.982 | locus YCL069W, strain vba3, hits give low values 1 | locus YCR088W, strain abp1, hits give low values 0.99 | locus YDL005C, strain med2, hits give low values 0.984 | locus YDL035C, strain GPR1, hits give low values 1.05 | locus YDL040C, strain nat1, hits give low values 0.991 | locus YDL074C, strain BRE1, hits give low values 1.05 | locus YDL101C, strain DUN1, hits give low values 0.977 | locus YDL134C, strain PPH21, hits give low values 0.964 | locus YDL185W, strain tfp1, hits give low values 0.949 | locus YDL192W, strain arf1, hits give low values 1.01 | locus YDR001C, strain nth1, hits give low values 0.99 | locus YDR069C, strain doa4, hits give low values 0.996 | locus YDR101C, strain arx1, hits give low values 1.05 | locus YDR137W, strain rgp1, hits give low values 1.01 | locus YDR159W, strain sac3, hits give low values 0.973 | locus YDR162C, strain NBP2, hits give low values 0.975 | locus YDR195W, strain ref2 0.909 | locus YDR297W, strain sur2, hits give low values 0.992 | locus YDR318W, strain mcm21, hits give low values 0.985 | locus YDR334W, strain swr1, hits give low values 0.98 | locus YDR335W, strain msn5, hits give low values 1.01 | locus YDR388W, hits give low values 0.973 | locus YDR392W, strain spt3, hits give low values 1.02 | locus YDR502C, strain sam2, hits give low values 0.969 | locus YEL003W, strain gim4, hits give low values 0.99 | locus YEL037C, strain rad23, hits give low values 0.992 | locus YEL061C, strain CIN8 (second series), hits give low values 0.983 | locus YEL061C, strain CIN8, hits give low values 0.991 | locus YER015W, strain faa2, hits give low values 1.01 | locus YER016W, strain bim1, hits give low values 0.993 | locus YER110C, hits give low values 0.984 | locus YER111C, strain swi4, hits give low values 0.981 | locus YER155C, strain BEM2 (second series), hits give low values 0.978 | locus YER155C, strain BEM2, hits give low values 0.988 | locus YER167W, strain BCK2, hits give low values 1.01 | locus YFR010W, strain ubp6, hits give low values 0.974 | locus YGL078C, strain dbp3, hits give low values 0.974 | locus YGL086W, strain mad1, hits give low values 0.996 | locus YGL167C, strain pmr1, hits give low values 0.995 | locus YGL173C, strain kem1, hits give low values 0.981 | locus YGL227W, strain vid30, hits give low values 1 | locus YGL240W, strain doc1, hits give low values 0.99 | locus YGL248W, strain PDE1, hits give low values 0.983 | locus YGL253W, strain hxk2, hits give low values 0.983 | locus YGR078C, strain PAC10, hits give low values 0.974 | locus YGR135W, strain pre9, hits give low values 0.941 | locus YGR229C, strain SMI1, hits give low values 0.961 | locus YGR252W, strain gcn5, hits give low values 1.02 | locus YHR013C, strain ard1, hits give low values 1 | locus YHR027C, strain rpn1, hits give low values 0.986 | locus YHR030C, strain SLT2, hits give low values 1.02 | locus YHR079C, strain IRE1 (second series), hits give low values 0.971 | locus YHR079C, strain IRE1, hits give low values 0.996 | locus YHR094C, strain hxt1, hits give low values 0.983 | locus YHR129C, strain ARP1, hits give low values 0.993 | locus YHR142W, strain chs7, hits give low values 1.02 | locus YHR200W, strain rpn10, hits give low values 0.963 | locus YIL066C, strain RNR3, hits give low values 1.02 | locus YIL073C, strain SPO22, hits give low values 0.977 | locus YIL125W, strain kgd1, hits give low values 1 | locus YIR030C, strain dcg1, hits give low values 0.975 | locus YJL092W, strain hpr5, hits give low values 0.991 | locus YJL095W, strain BCK1 (second series), hits give low values 0.985 | locus YJL095W, strain BCK1, hits give low values 0.963 and 1.01 | locus YJL115W, strain asf1, hits give low values 0.981 | locus YJL129C, strain trk1, hits give low values 0.992 | locus YJL134W, strain LCB3, hits give low values 0.992 | locus YJL154C, strain vps35, hits give low values 0.986 | locus YJL164C, strain tpk1, hits give low values 1.03 | locus YJL166W, strain qcr8, hits give low values 1.04 | locus YJL168C, strain set2, hits give low values 0.976 | locus YJL187C, strain SWE1 (second series), hits give low values 0.98 | locus YJL187C, strain SWE1, hits give low values 0.997 | locus YJR043C, strain POL32, hits give low values 1.09 | locus YJR066W, strain TOR1, hits give low values 0.939 | locus YKL009W, strain mrt4, hits give low values 1.05 | locus YKL068W, hits give low values 0.982 | locus YKL085W, strain MDH1 (second series), hits give low values 0.976 | locus YKL085W, strain MDH1, hits give low values 0.976 | locus YKL160W, strain elf1, hits give low values 1.04 | locus YKL190W, strain CNB1, hits give low values 0.975 | locus YKR001C, strain vps1, hits give low values 1.02 | locus YKR026C, strain gcn3, hits give low values 0.981 | locus YKR091W, strain srl3, hits give low values 0.993 | locus YLL001W, strain dnm1, hits give low values 0.985 | locus YLL026W, hits give low values 0.991 | locus YLL041C, strain sdh2, hits give low values 1.02 | locus YLR027C, strain aat2, hits give low values 1.02 | locus YLR039C, strain RIC1, hits give low values 1 | locus YLR058C, strain SHM2, hits give low values 1.01 | locus YLR102C, strain apc9, hits give low values 0.981 | locus YLR113W, strain HOG1, hits give low values 0.983 | locus YLR221C, strain rsa3, hits give low values 0.999 | locus YLR258W, strain gsy2, hits give low values 1.02 | locus YLR262C, strain YPT6 (second series), hits give low values 1.05 | locus YLR268W, strain sec22, hits give low values 1.03 | locus YLR320W, strain mms22, hits give low values 0.999 | locus YLR342W, strain FKS1, hits give low values 1 | locus YLR357W, strain rsc2, hits give low values 0.983 | locus YLR370C, strain arc18, hits give low values 0.994 | locus YLR371W, strain rom2, hits give low values 0.983 | locus YLR384C, strain iki3, hits give low values 0.98 | locus YLR418C, strain cdc73, hits give low values 0.953 | locus YML016C, strain PPZ1, hits give low values 0.977 | locus YML032C, strain rad52, hits give low values 1.01 | locus YML120C, strain ndi1, hits give low values 1.01 | locus YML124C, strain tub3, hits give low values 0.988 | locus YMR058W, strain fet3, hits give low values 1 | locus YMR078C, strain ctf18, hits give low values 0.974 | locus YMR125W, strain sto1, hits give low values 0.998 | locus YMR129W, hits give low values 0.995 | locus YMR205C, strain PFK2, hits give low values 1.02 | locus YMR223W, strain ubp8, hits give low values 0.975 | locus YMR231W, strain pep5, hits give low values 0.977 | locus YMR307W, strain GAS1, hits give low values 1.22 | locus YNL067W, strain RPL9B, hits give low values 0.965 | locus YNL071W, strain lat1, hits give low values 1.01 | locus YNL153C, strain GIM3, hits give low values 0.964 | locus YNL183C, strain NPR1, hits give low values 0.946 | locus YNL209W, strain ssb2, hits give low values 1.01 | locus YNL233W, strain BNI4, hits give low values 0.993 | locus YNL248C, strain rpa49, hits give low values 0.983 | locus YNL250W, strain rad50, hits give low values 0.943 | locus YNL271C, strain bni1, hits give low values 0.968 | locus YNL298W, strain CLA4, hits give low values 0.989 | locus YNL307C, strain MCK1, hits give low values 0.985 | locus YNL322C, strain KRE1 (second series), hits give low values 0.992 | locus YNR049C, strain mso1, hits give low values 0.993 | locus YNR052C, strain pop2, hits give low values 0.975 | locus YOL012C, strain htz1 0.732 | locus YOL147C, strain pex11, hits give low values 0.986 | locus YOR001W, strain rrp6, hits give low values 0.964 | locus YOR061W, strain CKA2, hits give low values 1.02 | locus YOR069W, strain VPS5, hits give low values 0.992 | locus YOR070C, strain gyp1, hits give low values 1.01 | locus YOR080W, strain dia2, hits give low values 0.98 | locus YOR083W, strain WHI5, hits give low values 1.05 | locus YOR106W, strain vam3, hits give low values 1.02 | locus YOR136W, strain idh2, hits give low values 0.989 | locus YOR144C, strain elg1, hits give low values 0.998 | locus YOR184W, strain ser1, hits give low values 1.09 | locus YOR231W, strain MKK1, hits give low values 1.01 | locus YOR265W, strain rbl2, hits give low values 0.998 | locus YOR270C, strain vph1, hits give low values 1.01 | locus YOR290C, strain snf2, hits give low values 1.06 | locus YOR316C, strain cot1, hits give low values 0.966 | locus YPL051W, strain arl3, hits give low values 0.979 | locus YPL078C, strain atp4, hits give low values 1.04 | locus YPL106C, strain sse1, hits give low values 0.997 | locus YPL240C, strain hsp82, hits give low values 0.993 | locus YPL241C, strain CIN2, hits give low values 0.986 | locus YPL256C, strain CLN2, hits give low values 0.978 | locus YPR119W, strain clb2, hits give low values 0.952 | locus YPR141C, strain kar3, hits give low values 0.961 | locus YPR163C, strain tif3, hits give low values 0.983 | locus YPR167C, strain met16, hits give low values 0.979 | strain wtn01, hits give low values 1.01
